# TNAP pNPP inh – blocks human TNAP p-nitrophenol release. P05186. purified TNAP, pNPP hydrolysis, absorbance 405 nm. inhibition, % at 20 µM. 21,000 tested, under 10 active. AID 615;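 further: 0% = DMSO only wells and 100% = 1 mM levamisole wells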
# Target sequence (P05186 whole entry, looked up): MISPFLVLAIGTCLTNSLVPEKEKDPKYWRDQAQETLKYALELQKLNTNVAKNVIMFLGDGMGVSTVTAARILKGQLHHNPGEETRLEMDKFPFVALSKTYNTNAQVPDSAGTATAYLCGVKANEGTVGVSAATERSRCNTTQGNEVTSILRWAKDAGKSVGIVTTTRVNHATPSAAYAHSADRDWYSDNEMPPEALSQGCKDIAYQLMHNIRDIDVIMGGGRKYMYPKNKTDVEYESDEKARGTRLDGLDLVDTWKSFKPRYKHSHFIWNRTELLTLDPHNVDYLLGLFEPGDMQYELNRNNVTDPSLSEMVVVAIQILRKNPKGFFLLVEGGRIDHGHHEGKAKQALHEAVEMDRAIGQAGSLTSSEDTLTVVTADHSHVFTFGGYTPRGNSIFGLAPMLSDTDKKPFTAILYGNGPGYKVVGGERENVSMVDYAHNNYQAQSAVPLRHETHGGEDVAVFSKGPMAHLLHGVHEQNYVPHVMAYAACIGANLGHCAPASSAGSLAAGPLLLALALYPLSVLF
# TNAP inh Pi – blocks human TNAP phosphate release. P05186. purified TNAP, pNPP, malachite green phosphate absorbance. inhibition, % at 20 µM. 21,000 tested, under 10 active. AID 614
# * hit, by the source's call. A selection follows.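 How the source made its calls: active means inhibition above 50% at the 20 µM single-dose screen; inactive means the rest.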
SMILES,TNAP pNPP inh,TNAP inh Pi
C=CCOc1cccc(C2C(C(=O)c3ccc(C)o3)=C(O)C(=O)N2c2nccs2)c1 (centres undefined),-2,-19
CCCn1c(=O)c(C(=O)Nc2nnc(C)s2)c(O)c2ccccc21,5,7
CCOC(=O)c1cccc(NC(=O)Cn2c(CC(=O)NC)nc3ccccc32)c1,3,-4
COc1cccc(N(CC(=O)N2CCN(C)CC2)S(=O)(=O)c2ccc(C)cc2)c1,7,20
CCOC(=O)N1CCN(CC(=O)N2c3ccccc3CC2C)CC1 (centres undefined),2,12
C=CCn1c(SCC(N)=O)nnc1-c1cc(Br)ccc1O,2,4
COc1ccc(Nc2nc(C)cc(C)c2C(N)=O)c(OC)c1,3,11
CCOc1ccc(NC(=O)COC(=O)c2cccnc2)cc1,3,7
O=C(Oc1ccccc1)c1c(Cl)cccc1P(=O)(O)O,9,6
COCC(=O)N(C)C1(c2nnnn2CCOC(=O)Nc2cccc3ccccc23)CCCC1,1,5
COc1ccc(C2CC(c3cccc(OC)c3OC)n3nnnc3N2)cc1 (centres undefined),-1,6
Cc1nc2c(c(=O)n1CC1CCCO1)c1nc3ccccc3nc1n2CCC(C)C (centres undefined),1,6
COc1ccc(NC(=O)c2cccc(NC(=O)C3C4CC5OC(=O)C3C5C4)c2)c(OC)c1 (centres undefined),2,9
COCC(C)NCc1ccccc1C (centres undefined),-1,6
CC(C)c1nnc(NC(=O)CCC(=O)NCc2ccco2)s1,6,9
COc1ccc(S(=O)(=O)N2CCCC(C(=O)NCc3ccco3)C2)cc1Cl (centres undefined),0,7
Cc1ccc2nc(-c3ccccc3Cl)cc(C(=O)Nc3cc(C)on3)c2c1,0,11
COCC(=O)NC1CCN(C(=O)Nc2ccc(Br)cc2)CC1,5,8
O=S(=O)(NC1CCCC1)c1cccc(S(=O)(=O)N2CCC(n3nnc4ccccc43)CC2)c1,2,7
COc1cc(OC)nc(NC(=O)COC(=O)C2CCCCC2)n1,2,6
Cc1ccc(N2CC(C(=O)OCc3ccccc3)CC2=O)cc1 (centres undefined),-3,-5
CN(C)c1ccnc(SCc2ccccc2Cl)c1C#N,-6,10
O=c1cc(NCc2ccccc2)nc2n1CCCS2,-1,-4
Cc1cc(N2CCN(C3CCCC3)CC2)n2nc(C)c(-c3ccccc3)c2n1,-1,7
CCOC(=O)N1CCN(C(=O)Cc2ccsc2)CC1,-5,-6
SMILES,TNAP pNPP inh,TNAP inh Pi
CCCN1C(=O)c2ccc(C(=O)NC3CCCCC3)cc2C1=O,8,10
Cc1ccccc1C(=O)c1ccc2c(c1)n(C)c(=O)n2C,0,0
COc1cccc(OCCOc2c(OC)cccc2OC)c1,1,5
COc1cc2c(cc1NC(=O)CN(C)Cc1nc3ccccc3c(=O)[nH]1)oc1ccccc12,5,13
CCC(=O)N1CCN(c2ccc(Cl)cc2NC(=O)c2ccc(Br)o2)CC1,4,7
CC(C)(C)SCCNC(=O)c1ccc(NS(C)(=O)=O)cc1,-2,0
O=C1C(C=NCCCN2CCCC2=O)=C(O)c2ccccc21,7,12
CC(C)(C)NS(=O)(=O)c1ccc(NS(=O)(=O)c2ccc(F)cc2)cc1,0,4
O=C(NC1CCCCCC1)C1CC(=O)N(Cc2ccccc2)C1 (centres undefined),3,6
COCCOC(=O)c1c(C)oc2ccc(OC(=O)c3ccc4c(c3)OCO4)cc12,2,7
CCOC(=O)c1ccc(CNC(=O)c2n[nH]c(=O)c3ccccc23)o1,0,0
Cc1ccc(S(=O)(=O)N(C)CCCC(=O)N2CCN(C=O)CC2)cc1,0,6
O=C1CC(N2CCC(O)(c3ccc(Cl)cc3)CC2)C(=O)N1Cc1ccc(N2CCCC2=O)cc1 (centres undefined),4,14
CN(C(=O)c1cccc(C#N)c1)c1nnc(-c2cnccn2)s1,-8,-2
COC(=O)[C@H]1CCCN1C(=O)Nc1cccc(Oc2c(F)c(F)c(F)c(F)c2F)c1,3,4
Cc1ccc(S(=O)(=O)Cn2nnnc2CN2CCCC3(CCCCC3)C2)cc1,1,2
O=C(Oc1ccc(-c2cnc3ccccc3n2)cc1)c1ccco1,1,10
CC(C)Nc1nc(NC(C)C)nc(C(N)=O)n1,3,4
CC(=O)C1=C(O)C(=O)N(c2cccc(C(=O)O)c2)C1c1ccc(F)cc1 (centres undefined),1,6
Cc1nn2c(-c3ccc(Cl)cc3Cl)nnc2s1,7,1
Cc1cccc(OCCCCc2c(C)n[nH]c2C)c1C,0,0
Cc1nc(COC(=O)c2c(C)nn(-c3ccccc3)c2C)cs1,-5,3
COc1ccccc1NC(=O)c1cc(Sc2nncn2C)nc2ccccc12,0,4
CN(C)CCCN1C(=O)C(O)=C(C(=O)c2cc3ccccc3o2)C1c1ccccn1 (centres undefined),-3,5
CC1CCc2cccc3c2N1c1cc(C#N)c(C#N)cc1O3 (centres undefined),0,4
SMILES,TNAP pNPP inh,TNAP inh Pi
COc1ccc(C(=O)Nc2cccc3c2C(=O)NC3=O)cc1S(=O)(=O)N1CCOCC1,4,12
C=CCn1c(=O)c2ccccc2n2c(SCc3csc(-c4ccccc4)n3)nnc12,-2,9
CC(C)C[C@H](N)c1nnc(S(=O)(=O)Cc2ccc(F)cc2)o1,9,13
Cc1ccc(C(CC(=O)N2CCCC2)c2ccccc2)c(O)c1C (centres undefined),3,12
CCCCCCC1CC(CSc2ncn[nH]2)OC1=O (centres undefined),43,45
O=S(=O)(Nc1cnc2ccccc2c1)N1CCCCCC1,5,-19
Cc1csc(NC(=O)CSc2nnc(-c3ccoc3C)n2Cc2ccco2)n1,-6,3
CC(C)n1c(SCC(=O)c2ccc3c(c2)OCCO3)nc2c1c(=O)n(C)c(=O)n2C,6,14
CCNc1nc(NC(C)C)nc(Oc2ccc(OCCOc3ccccc3)nn2)n1,1,6
Cc1nc(N)sc1-c1nnc(SCC(=O)Nc2nccs2)n1C,1,5
CCc1c(C(=O)Nc2ccncc2)csc1C,-7,-5
C/C(N)=C(\C#N)C(=O)NCc1ccccn1,6,3
CC(NC(=O)Nc1nnc(C(F)(F)F)s1)(C(F)(F)F)C(F)(F)F,7,11
COCCOc1ccc(C(F)(F)F)cc1Nc1nc2ccccc2o1,-2,7
